This is an account of results in PubChem BioAssay AID641 (Vanderbilt High Throughput Screening Facility, 2007).

In all, about 58,000 compounds went through this assay and about 3,400 (5.9%) were called active. Shown is part of a subset that was picked to be rich in actives. Unmarked numbers belong to inactive results.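 The calls were made as follows: active = luminescence count or its row- and column-corrected plate score outside the 99.7% band of the plate's sample wells, on either side; inactive = the rest.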

Chain of D(1A) dopamine receptor (Homo sapiens) (P21728 whole entry, looked up): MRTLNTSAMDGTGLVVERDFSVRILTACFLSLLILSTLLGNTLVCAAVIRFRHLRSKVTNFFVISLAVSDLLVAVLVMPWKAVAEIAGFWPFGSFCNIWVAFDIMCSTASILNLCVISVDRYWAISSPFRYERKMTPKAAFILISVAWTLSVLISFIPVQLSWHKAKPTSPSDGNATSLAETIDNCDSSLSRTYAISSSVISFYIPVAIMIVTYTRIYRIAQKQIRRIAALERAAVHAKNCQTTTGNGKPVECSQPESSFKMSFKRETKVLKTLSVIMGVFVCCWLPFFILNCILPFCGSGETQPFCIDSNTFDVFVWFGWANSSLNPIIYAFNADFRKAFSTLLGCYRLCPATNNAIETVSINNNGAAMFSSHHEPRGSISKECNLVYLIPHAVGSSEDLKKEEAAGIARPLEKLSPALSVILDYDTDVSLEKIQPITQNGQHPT

The test concerns the target D(1A) dopamine receptor (Homo sapiens) (UniProt P21728). The experiment in a line: D1 CRE-luciferase signal change, two-sided – cell-based, HEK293 D1, dopamine EC30, D1 allosteric modulator project, primary screen (AID 641). The following applies: dopamine EC30 potentiation, at 10 µM, actives deviate in either direction.
Consider `O=C(C1CCCO1)N(Cc1ccccc1)c1ccccc1` (stereo not given), for which the B-score was 0.947.

Consider `COc1ccc(-c2noc(COc3ccc(Cl)c(C)c3)n2)cc1`, for which the B-score is -0.505.

Regarding `COC(=O)c1ccc(NC(=O)CSc2nnc(Cc3cccn3C)n2-c2ccc(F)cc2)cc1`, the B-score was -0.00937.

Turning to `COc1ccc(OC)c(C(=O)c2coc3ccc(OC)cc23)c1`, the B-score is 0.803.

Regarding `c1ccc(Nc2nc(-c3ccncc3)cs2)nc1`, the B-score is -2.02.

Take `Cc1ccc(OCCCC(=O)N2CCOCC2)c(C)c1`: the B-score is -1.03.

As for `N#Cc1c(N)sc2c1CCN(C(=O)OCc1ccccc1)C2`, the B-score is 5.84 (active).

Turning to `CCCC(C)n1[nH]c(=O)c2c(C)cc(C)nc21` (stereo not given), the B-score was 1.59.

Regarding `Cc1cc(=O)n2nc(N3CCCC3C(=O)NCCCN3CC(C)CC(C)C3)sc2n1` (stereo not given), the B-score is -0.000281.

`COc1ccc2c(Cl)c(-c3nnco3)sc2c1`: the B-score was -2.33.

On to `CCCNS(=O)(=O)c1ccc2c(c1)CCCN2C(C)=O`, for which the B-score is -1.43.

Take `CCC/C(O)=C1\C(=O)CC(C)(C)CC1=Nc1ccccc1OC`: the B-score was 0.24.

Take `COC(=O)C1=C(C)NC2=C(C(=O)c3ccccc32)C1c1ccc(-c2ccc(C(=O)O)cc2)o1` (stereo not given): the B-score is 6.14 (active).

As to `Cc1ccc(N(CC(O)CN2CCCC2)S(=O)(=O)c2ccccc2)cc1` (stereo not given), the B-score is 0.09.

With `Cc1nnc(NC(=O)CSc2nccn2-c2cccc(C)c2C)s1`, the B-score is -0.587.

In the case of `COc1ccc(S(=O)(=O)N(CCCN2CCCC2=O)Cc2cc3c(C)ccc(C)c3[nH]c2=O)cc1`, the B-score is 0.354.

For the compound `O=C(Nc1cccc(F)c1)c1ccc(S(=O)(=O)N2CCCC2)cc1`, the B-score was -0.728.

Take `Cc1ccc(-c2noc(CSc3nnnn3-c3ccccc3)n2)cc1`: the B-score is 0.0126.

For `Cn1cccc1C(=O)NC(=O)COC(=O)Cc1coc2ccc3ccccc3c12`, the B-score was -0.19.

For the compound `COCCNC(=O)C(c1ccc(C)o1)N(Cc1ccccc1)C(=O)Cn1nnc2ccccc21` (stereo not given), the B-score is 0.0616.

Take `CCOC(=O)N1CCC(NC(=O)CCc2cn(C)c3ccccc23)CC1`: the B-score was 2.11.

Consider `COc1ccc(N2CC(C)Cn3c2nc2c3c(=O)n(Cc3ccccc3F)c(=O)n2C)c(OC)c1` (stereo not given), for which the B-score is 0.483.

In the case of `COc1ccc(OC)c(NC(=O)Cn2c(=O)oc3ccccc32)c1`, the B-score is 0.945.

Take `O=C(COc1ccc2c3c(c(=O)oc2c1)CCC3)NC1CCCCC1`: the B-score is -1.02.

As to `O=C(CCCCn1c(=O)[nH]c2ccccc2c1=O)NCc1ccc2c(c1)OCO2`, the B-score is 0.766.

Take `CN=C1SC(C(=O)O)CC(=O)N1C` (stereo not given): the B-score is -0.346.

Regarding `Cn1c(-c2ccc(F)cc2)cnc1SCC(=O)NCc1ccco1`, the B-score was -0.294.

With `COc1ccc(S(=O)(=O)Nc2ccc(S(=O)(=O)N3CCCCC3)cc2)cc1OC`, the B-score was 5.58 (active).

As for `Cc1ccc(-n2ncc3c(=O)[nH]cnc32)c(C)c1`, the B-score is -0.523.

With `CCOc1ccc(N2C(=O)CC(N(O)c3ccccc3)C2=O)cc1` (stereo not given), the B-score is 0.305.

On to `Cc1cc(C)c2c(n1)nn1c(N3CCN(c4cccc(Cl)c4)CC3)cc(C)nc21`, for which the B-score was -0.0327.

As to `CCn1nnc(NC(=O)c2c(OC)cccc2OC)n1`, the B-score is -0.273.

Take `COC(=O)c1sc(NC(=O)c2ccc(OC)cc2OC)nc1C`: the B-score is -2.64 (active).

For the compound `CC1=CC(C)(C)N(C(=O)CSc2nccn2C)c2cc(C)ccc21`, the B-score was -0.925.

For `O=C(NCc1cccnc1)c1ccc(CS(=O)(=O)c2ccc(Br)cc2)o1`, the B-score is -0.0969.

Turning to `COC(=O)c1ccc(CSc2nc3ccccc3c(=O)n2-c2cccc(OC)c2)o1`, the B-score was 2.88.

On to `COc1ccc(OC)c2c1sc(=NC(=O)CN1C(=O)CCC1=O)n2C`, for which the B-score is 2.86.

In the case of `O=C(COc1ccccc1Cl)Nn1cnnc1`, the B-score is -0.264.

With `Cc1cccc(OCc2nnc(SCC(=O)N3CCN(C(=O)c4ccco4)CC3)n2C)c1C`, the B-score is -0.00929.

As for `CCC1C(C#N)=C(SC)NC2=C1C(=O)CC(C)(C)C2` (stereo not given), the B-score is -0.282.

On to `c1ccc2[nH]c(-c3nc4ccccc4[nH]3)nc2c1`, for which the B-score is -2.93 (active).

In the case of `CC/C(=N\O)C(C)(C)/[N+]([O-])=C/c1ccc(Br)cc1`, the B-score was 0.458.

Regarding `CCOc1cc(C(=O)N2CCc3cc(OC)c(OC)cc3C2)ccc1OC(F)F`, the B-score was 15.1 (active).

In the case of `COc1cccc(-n2cc3c(c2-c2ccccc2)c(=O)n(C)c(=O)n3C)c1`, the B-score is 0.281.

Regarding `COc1ccc(C2N=C(N)N=C(N)N2c2ccccc2)cc1OC` (stereo not given), the B-score is -3.55 (active).

As to `COc1ccc(-n2nnc3c(=O)n(CC(=O)N4CCC(Cc5ccccc5)CC4)cnc32)cc1`, the B-score was -0.0249.

As to `CCOc1ccccc1NC(=O)C1CCC(CNc2c(N3CCOCC3)c(=O)c2=O)CC1` (stereo not given), the B-score was -0.266.

Regarding `Cc1ccc2c(c1)NCC(C(=O)NC1CCC(C)CC1)O2` (stereo not given), the B-score is 0.396.

As for `CNC(=O)c1c(NC(=O)c2ccc(S(=O)(=O)N3CCOCC3)cc2)sc2c1CCC2`, the B-score was 0.787.

Regarding `Cn1c(Cc2csc(N)n2)nnc1SC/C=C/c1ccccc1`, the B-score was 0.477.

On to `COc1cccc(NC(=O)C2CCCN2C(=O)OCc2ccccc2)c1` (stereo not given), for which the B-score is 0.12.

For the compound `CCn1c(SCC(=O)Nc2ccccc2F)nc2c(c1=O)SC(C)C2` (stereo not given), the B-score is 0.8.

With `CCOC(=O)C1=C(C)NC(C)=C(C(=O)OCC)C1c1ccccn1`, the B-score is -0.891.

As for `COc1ccc(N2C(=O)C3CCCN3C2c2cc(OC)c(OC)cc2OC)cc1` (stereo not given), the B-score was 0.17.

For `COc1ccc(-n2c(Cc3cccn3C)nnc2SCC(=O)Nc2cc(C)cc(C)c2)cc1`, the B-score was 11.4 (active).

In the case of `O=C(CN1CCN(CC(=O)Nc2ccc3c(c2)OCO3)CC1)Nc1ccc(F)cc1`, the B-score was -0.0409.

Regarding `CCCCCn1c(SCCC(C)C)nc2c1c(=O)[nH]c(=O)n2C`, the B-score is 0.151.

For `Cc1cc(C(=O)N2CCN(c3ccccn3)CC2)c(C)o1`, the B-score was -0.0773.

As to `Cc1ccc(-c2nnc(SC(C)C#N)n2N)cc1` (stereo not given), the B-score was -0.328.

Consider `COc1cc(-c2nn3c(-c4cccc(C)c4)nnc3s2)cc(OC)c1OC`, for which the B-score was 5.22 (active).

As for `CCCOC(=O)Nc1sc2c(c1C(=O)OCC)CCC2`, the B-score is -0.0171.

For `CCOC(=O)Cc1c(C)nc2c(C#N)c(C)nn2c1C`, the B-score was -0.671.

Take `CC(=O)OC(C)C[N+](C)(C)C` (stereo not given): the B-score was 6.75 (active).

As to `Cc1cc(NC(=O)Nc2ccccc2)n(-c2ccccc2)n1`, the B-score is -0.331.

As for `CCOC(=O)C1CCN(C(=O)Nc2ccc(Cl)cc2)CC1`, the B-score was -0.339.

For the compound `Cc1nn(-c2ccccc2)c2c1C(=O)NC(=O)C(C)(C)C2`, the B-score is 20.5 (active).

In the case of `CCOc1cc(C(=S)N2CCOCC2)ccc1O`, the B-score was 0.0105.

Turning to `Cc1nn(-c2ccccc2)c(CC(C)(C)C(=O)O)c1C(=O)O`, the B-score was 0.0788.

As for `CCN(c1ccccc1)S(=O)(=O)c1ccc(N)cc1`, the B-score was 0.0758.

As for `CN(C)c1cc(N)c2ccccc2n1` (tested in a mixture with another compound), the B-score is -2.66.

For the compound `CC(=O)Nc1cccc(Oc2cc(C#N)c(C#N)cc2N2CCOCC2)c1`, the B-score was 10.6 (active).

For the compound `CCCCn1nc(C(=O)N2CCc3ccccc32)c2ccccc2c1=O`, the B-score is 0.35.

Consider `Clc1ccc(C2CC(c3cccs3)n3ncnc3N2)cc1Cl` (stereo not given), for which the B-score is 2.58.

With `Cc1cc(C)c(S(=O)(=O)NCCCN2CCOCC2)cc1Br`, the B-score was 0.0527.

`Cn1c(SCC(=O)N2CCOCC2)nnc1-c1ccc(NC(=O)c2ccccc2F)cc1`: the B-score was -0.459.

Consider `C#CCN1C(=O)C(O)(CC(=O)c2cc(OC)ccc2OC)c2ccccc21` (stereo not given), for which the B-score was 0.733.

Regarding `CCCCCC(=O)Nc1ccc2oc(-c3ccncc3)nc2c1`, the B-score was -0.0351.

With `COc1cc(C(O)c2nc3ccccc3n2C)cc(OC)c1OC` (stereo not given), the B-score is -0.575.

`COc1ccc(OC)c(C(c2nnnn2C(C)(C)C)N2CCc3ccccc3C2)c1` (stereo not given): the B-score is -4.02 (active).

On to `COc1ccc(Br)cc1S(=O)(=O)N1CCN=C1C`, for which the B-score was -0.0562.

`O=C(NCc1ccco1)c1cnn2c(C(F)(F)F)cc(-c3ccco3)nc12`: the B-score is 4.37 (active).

As to `COc1cccc(C2/C(=C(/O)c3ccncc3)C(=O)C(=O)N2CCCN(C)C)c1` (stereo not given), the B-score was -3.02 (active).

For `Cc1ccc(-c2noc(CCC(N)=O)n2)cc1`, the B-score was -0.953.

Turning to `COCCNC(=O)c1snc2ccc(Cl)cc12`, the B-score was 0.741.

`COc1ccccc1CNC(=O)C1CCCN(S(=O)(=O)c2cccc3cccnc23)C1` (stereo not given): the B-score is -0.155.

In the case of `COc1ccc(C(=O)N2CCC(C(=O)Nc3cccc(C)c3)CC2)cc1OC`, the B-score was -0.521.

As for `CN1CCN(CC(O)COCc2ccc3c(c2)OCO3)CC1` (stereo not given), the B-score was 3.63 (active).

As for `Cc1noc(C)c1S(=O)(=O)N(CC(=O)NCc1ccc(Cl)cc1)c1ccc2c(c1)OCO2`, the B-score was 0.0431.

As for `Cc1onc(-c2ccccc2)c1C(=O)Nc1ccccc1C#N`, the B-score is -4.73 (active).

Consider `Brc1cccc(-c2nnc3n2CCC3)c1`, for which the B-score was 0.138.

`O=c1cc(CSc2ccccn2)nc(N2CCN(c3ccccc3)CC2)[nH]1`: the B-score was 0.00444.

Take `O=C(O)[C@@H]1CCCN1c1ncnc2sc3c(c12)CCC3`: the B-score is -0.0144.

For the compound `CC1CCCCN1CC(=O)NCc1ccc2c(c1)OCO2` (stereo not given), the B-score was 0.0178.

`Cn1c(=NC(=O)C2CC2)sc2cc(F)cc(F)c21`: the B-score was 1.19.

Regarding `CCCOC(=O)c1[nH]c2c(c1C)C(=O)CC(c1cc(OC)c(OC)c(OC)c1)C2` (stereo not given), the B-score is -3.89 (active).

On to `CN1C(C)(C)CC(NC(=O)CCC(=O)NC2CC(C)(C)N(C)C(C)(C)C2)CC1(C)C`, for which the B-score is 0.00629.

For the compound `COc1ccc(Nc2oc(-c3ccccc3Cl)nc2C#N)cc1`, the B-score was 6.96 (active).

As to `Cc1ccc(S(=O)(=O)C(C#N)c2nc3ccccc3nc2N2CCCC2)cc1C` (stereo not given), the B-score was 0.792.

Consider `OC(COc1cccc(OCC(O)CN2CCCC2)c1)CN1CCCC1` (stereo not given), for which the B-score was -0.368.

In the case of `CCC(Sc1nncn1C)C(=O)Nc1nnc(-c2ccc(Cl)cc2)s1` (stereo not given), the B-score was 0.176.
